According to PubChem BioAssay (Tox21):
Results filed as inconclusive are left out. Calls of active or inactive are those of the source. Unless noted, calls come from the whole dose curve; as a rule, active = well fitted curve in the direction sought with a large enough effect in the repeat runs; inconclusive = weak or mixed curves; inactive = no such curve, though single readings can be large; an effect the other way counts as inactive or inconclusive.

Key:
[1] = biological target: Retinoic acid receptor RXR-alpha (Homo sapiens) (UniProt P19793); test: qHTS assay to identify small molecule agonists of the RXR signaling pathway (AID 1159527; calls by dose curve; note: nearly all actives have a fitted effect of over 35% in size)
Retinoic acid receptor RXR-alpha (Homo sapiens), sequence (P19793 whole entry, looked up): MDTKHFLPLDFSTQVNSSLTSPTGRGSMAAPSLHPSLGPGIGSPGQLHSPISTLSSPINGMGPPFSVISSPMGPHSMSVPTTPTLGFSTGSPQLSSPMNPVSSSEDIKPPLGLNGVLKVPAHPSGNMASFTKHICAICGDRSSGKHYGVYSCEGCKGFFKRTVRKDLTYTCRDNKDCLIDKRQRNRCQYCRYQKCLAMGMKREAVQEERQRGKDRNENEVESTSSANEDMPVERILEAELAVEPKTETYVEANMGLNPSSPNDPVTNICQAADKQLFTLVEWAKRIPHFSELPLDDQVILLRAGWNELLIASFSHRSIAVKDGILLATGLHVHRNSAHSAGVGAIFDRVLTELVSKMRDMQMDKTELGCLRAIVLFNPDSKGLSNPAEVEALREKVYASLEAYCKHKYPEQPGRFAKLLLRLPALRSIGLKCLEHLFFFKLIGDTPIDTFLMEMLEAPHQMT
Summary of the method: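 Fluorescence ratio readout (460 vs 530 nm) from GeneBLAzer RXR-alpha HEK 293T cells after 16 hr compound treatment; cells seeded 5 hr beforehand in low-serum, charcoal-stripped medium.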

[2] = qHTS assay to identify small molecule agonists of the RXR signaling pathway - cell viability counter screen (AID 1159529);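 note: HEK 293T cells carrying an RXR-alpha UAS beta-lactamase reporter; series mostly up to about 77 µM; nearly all actives have a fitted effect of over 50% in size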
Summary of the method: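 Viability read-out for the RXR-alpha agonist qHTS: luminescent CellTiter-Glo signal after 30 min at RT. HEK 293T bla reporter cells, 2% charcoal-stripped FBS, 16 hr compound incubation; tetraoctyl ammonium bromide as cytotoxic control.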

[3] = qHTS assay to identify small molecule antagonists of the retinoid acid receptor (RAR) signaling pathway - cell viability counter screen (AID 1159551); note: nearly all actives have a fitted effect of over 35% in size
Summary of the method: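 Following overnight attachment, C3RL4 reporter cells received DMSO-dissolved compounds and then retinol (1 uM final). Six hours later at 37 C, ATP content was measured by CellTiter-Glo luminescence.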

[4] = qHTS assay to identify small molecule antagonists of the retinoic acid receptor (RAR) signaling pathway (AID 1159552; note: nearly all actives have a fitted effect of over 50% in size)
Summary of the method: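 Using a RARE-driven luciferase construct in C3RL4 cells, retinol at 1 uM final provided the agonist stimulus while compounds were co-applied. After 6 hours at 37 C, luminescence was recorded to flag inhibitors of retinol signaling.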

[5] = qHTS assay to identify small molecule agonists of the retinoic acid receptor (RAR) signaling pathway (AID 1159553)
Summary of the method: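 Cell line C3RL4, RARE luciferase reporter. Treatment: compounds in DMSO, 6 hr, 37 C, 5% CO2, after overnight plating. Detection: luminescence, 30 min RT after reagent.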

Measured: Potency

NC(=O)NC1NC(=O)NC1=O (stereo not given)
inactive: [1] | [2] | [3]

O=C(O)CCCCC(=O)O
inactive: [1] | [2] | [3]

O=C(O)/C=C\C(=O)O
inactive: [1] | [2] | [3]

O=C1NC(=O)c2ccccc21
inactive: [1] | [2] | [3]

O=c1ccc2ccccc2o1
inactive: all assays above

Nc1ccc(C(=O)O)cc1
inactive: all assays above

O=C(O)c1[nH]n(-c2ccc(S(=O)(=O)O)cc2)c(=O)c1N=Nc1ccc(S(=O)(=O)O)cc1
inactive: [1] | [2] | [3]
